Screening results from PubChem BioAssay.
A selection: hits, their analogues and other compounds. The true share with any hit is near 11%.
Tau fluor counter: counter-screen for tau fibril formation inhibitors | tau K18 P301L Alexa594 fluorescence, heparin fibrillization | 280,000 compounds, 0.93% hits | Potency, µM (top dose mostly 57.7 µM) | AID 1463; note: nearly all actives have a fitted effect of over 55% in size
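Human tau K18 P301L (15 uM unlabeled, 0.24 uM Alexa 594-labeled) in 100 mM sodium acetate pH 7 with 20 uM heparin, 6 hr at 37 C. ThT 30 uM added, 1 hr ambient; Alexa 594 FP and total fluorescence read at 555/632 nm.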
G9a block: blocks human histone lysine methyltransferase G9a | Q96KQ7 | G9a H3K9 monomethylation, AlphaScreen, 2 h | Potency, µM (series often up to 102 µM), most hits filed as inhibitors | 350,000 compounds, 8.8% hits; note: nearly all actives have a fitted effect of over 75% in size
Target sequence (Q96KQ7 913-1193 limits assumed): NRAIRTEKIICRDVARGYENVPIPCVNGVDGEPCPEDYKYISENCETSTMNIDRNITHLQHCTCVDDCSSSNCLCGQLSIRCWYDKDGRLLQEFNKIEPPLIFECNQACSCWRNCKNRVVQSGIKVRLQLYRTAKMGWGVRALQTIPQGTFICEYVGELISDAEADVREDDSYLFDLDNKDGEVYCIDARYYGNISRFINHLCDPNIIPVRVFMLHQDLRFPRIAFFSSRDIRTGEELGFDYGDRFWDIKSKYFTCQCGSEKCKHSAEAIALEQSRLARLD
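Signal arises when biotinylated H3K9 peptide, once monomethylated, bridges streptavidin donor and antibody-captured acceptor beads. Enzyme at 20 nM was preincubated 15 min with test compounds; peptide 500 nM and SAM 20 uM then reacted for 2 h.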
Tau FP inhib: inhibitors of human tau fibril formation; Potency, µM (top dose mostly 57.7 µM), most hits filed as inhibitors; 280,000 compounds, 0.39% hits; P10636; AID 1468; K18 P301L tau heparin fibrillization, Alexa594 FP, 6 h; note: nearly all actives have a fitted effect of over 55% in size
Target sequence (P10636 561-689 P618L limits assumed): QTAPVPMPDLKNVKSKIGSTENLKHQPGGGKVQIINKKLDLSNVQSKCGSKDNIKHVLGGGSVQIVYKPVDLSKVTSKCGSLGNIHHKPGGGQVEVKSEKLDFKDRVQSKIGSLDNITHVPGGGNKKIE
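Quantitative HTS format: compounds meet 15 uM recombinant K18 P301L tau and Alexa 594-tau tracer in 100 mM sodium acetate pH 7; 20 uM heparin triggers fibrillization at 37 C over 6 hr; FP gives the signal.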
FBPA coupling cs: counter-screen for Giardia aldolase inhibitors: coupling enzyme system; coupling enzyme system counterscreen, AmpLite Red fluorescence; activity change, negative = inhibition, % at 58.2 µM, hits read low; 290,000 compounds, 0.67% hits; in the data active = activity change below about -30%
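First, compound is pin-transferred into glyceraldehyde-3-phosphate coupling-enzyme reagent at 57.5 uM final and held 10 min at RT. Next, substrate, coupling system and AmpLite Red are added. After 20 min RT, fluorescence (525/598 nm) is read.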
Sfp PPTase inh: Sfp phosphopantetheinyl transferase inhibition; Q9F4F7; 310,000 compounds, 3.5% hits; Potency, µM, actives largely listed as inhibitors; Biochemical Sfp PPTase activity, qHTS; AID 1490;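 note: the enzyme is Sfp with the accession as filed and its product quenches rhodamine fluorescence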
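Compounds were incubated with enzyme (final 15 nM) for 15 min at room temperature before substrate addition started the reaction. Fluorescence at 525 nm excitation, 598 nm emission was recorded immediately and after 30 minutes.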
Tau fibril ThT: tau fibrillization inhibition (ThT binding). Potency, µM (doses to about 57.4 µM), usual class: inhibitors. P10636. AID 1460. recombinant tau K18 P301L (four-repeat tau fragment), heparin-induced fibrillization, ThT fluorescence. 270,000 compounds, 2.1% hits; note: nearly all actives have a fitted effect of over 55% in size
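Aggregation was driven by heparin (20 uM final) acting on recombinant tau […] bearing P301L in 100 mM sodium acetate pH 7; fibrils were detected with Thioflavin T.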
A number is an active result; i = inactive; ? = inconclusive; nt = no result given; ! = not active in a repeat; [ ] = remark or other dose. Unless noted, calls come from the whole dose curve; as a rule, active = well fitted curve in the direction sought with a large enough effect; inconclusive = small, poorly fitted or top-dose-only effect, or another doubt; inactive = no such curve, though single readings can be large; an effect the other way counts as inactive or inconclusive.

SMILES	Tau fluor counter	G9a block	Tau FP inhib	FBPA coupling cs	Sfp PPTase inh	Tau fibril ThT
Cc1ccc(CN2CCC(N3CC(C)OC(C)C3)CC2)cc1 (centres undefined)	nt	13µM	nt	i	i	nt
O=C(Nc1nc(-c2ccccn2)cs1)c1ccc(F)c(S(=O)(=O)N2CCOCC2)c1	nt	7.1µM	nt	nt	nt	nt
Cc1onc(-c2ccccc2)c1C(=O)NC(=S)Nc1sc2c(c1C#N)CCC(C)C2 (centres undefined)	i	3.5µM	i	i	i	?
CC(Sc1cccc[n+]1[O-])C(=O)Nc1cccc([N+](=O)[O-])c1 (centres undefined)	i	?	i	i	i	i
COc1ccc(CNC(=O)CN(C(=O)CCC(=O)Nc2nccs2)c2ccc(C)cc2)cc1	nt	i	nt	i	i	nt
CCOc1ccc(N=C2NC(=O)S/C2=C\c2ccc(OC)cc2)cc1	i	?	i	i	i	?
COc1ccc(CNC(=O)c2cc3c(=O)n4cccc(C)c4nc3s2)cc1	i	i	i	nt	nt	i
COc1ccc2nc(N3C(=O)C(O)=C(C(=O)c4ccco4)C3c3ccccc3OC)sc2c1 (centres undefined)	nt	35µM	nt	nt	i	nt
Cc1cc(C)n2ncnc2n1	i	50µM	i	i	i	i
O=C(CCN1C(=O)/C(=C\c2ccco2)SC1=S)Nc1ccc(C(=O)O)c(O)c1	nt	?	nt	i	45µM	nt
Cc1ccc(C(=O)N/C(=C/c2ccco2)C(=O)N2CCCCCC2)cc1	nt	71µM	nt	i	i	nt
COc1cc([N+](=O)[O-])cc(/C=N\NC(=O)C2COc3ccccc3O2)c1O (centres undefined)	i	?	i	i	i	10µM
CCC(=O)Nc1nc(-c2ccc3c(c2)OCCO3)cs1	i	i	i	i	i	?
CC(C)(C)c1ccc(-c2nc(N)nc(N)n2)cc1	i[11.6 µM]	nt	i[11.6 µM]	i	i	nt
O=C(/C=C/c1ccccc1Cl)Nc1ccc2c(c1)C(=O)NC2=O	i	25.1µM	?	i	i	?
CC(C)(C)NC(=O)NC(=O)CN1CCN(S(=O)(=O)c2ccccc2)CC1	i	i	i	i	i	nt
Cc1ccc(S(=O)(=O)N2CCOCC2)cc1C(=O)NC(=S)N1CC(C)OC(C)C1 (centres undefined)	i	32µM	i	i	i	i
COc1ccccc1N1CCN(C(=O)c2c3c(nc4ccccc24)C(=O)N(C2CCCCC2)C3)CC1	i	i	i	nt	nt	i
Cc1cc(N)ccc1-n1c(C)ccc1C	i	14µM	?	i	i	14µM
Cc1ccc(Cn2cnc3ccccc32)cc1C	i	i	i	i	i	i
COc1cccc(C2=NOC(C(=O)Nc3cc(C)nn3-c3ccccc3)C2)c1OC (centres undefined)	i	45µM	i	i	?	i
CC(=C\c1ccccc1)/C=C1/SC(=S)N(CCCC(=O)O)C1=O	nt	40µM	nt	i	i	nt
CN(C(=O)Nc1cn(C)c(=O)c2ccccc12)c1ccccc1	i	?	i	nt	nt	i
Cc1ccc(N=Nc2cc(C)ccc2O)c(C)c1	nt	7.9µM	nt	i	i	nt
CCc1cc(OCCN(C)C)ccc1Cl	i	i	i	i	16µM	i
SMILES	Tau fluor counter	G9a block	Tau FP inhib	FBPA coupling cs	Sfp PPTase inh	Tau fibril ThT
O=C(CNC(=O)c1cccs1)NCCN1CCC(Cc2ccccc2)CC1	i	i	i	i	i	i
O=C(NC(=S)N1CCc2ccccc21)c1ccccc1	i	45µM	i	i	i	i
Fc1cccc2sc(Nc3nnc(-c4ccco4)o3)nc12	i	i	i	i	i	13µM
CC(=O)Nc1c(C)nn(-c2ccccc2)c1N1CCC(C(=O)NCc2cccc(Cl)c2)CC1	i	i	i	nt	nt	i
CCOc1ccc2cc(C3CC(c4ccco4)=NN3S(C)(=O)=O)c(Cl)nc2c1 (centres undefined)	i	45µM	i	i	i	i
CC(NC(=O)CCNS(=O)(=O)c1ccc2c(c1)oc(=O)n2C)c1ccccc1 (centres undefined)	nt	i	nt	i	i	nt
COC(=O)c1ccc(N2CCC(c3cc(-c4ccc(OC)cc4)n[nH]3)CC2)c([N+](=O)[O-])c1	?	15.8µM	?	i	?	3.55µM
CC1CCN(S(=O)(=O)c2ccc3c(c2)c(=O)c(C(=O)NCCc2ccccc2)cn3C)CC1	i	i	i	nt	nt	i
Cn1c(=O)n(C/C=C/c2ccccc2)c(=O)c2c1nc1n2CCN1c1ccc(F)cc1	i	i	i	nt	nt	i
O=C(CSCc1cccc(Br)c1)N=Nc1c(O)[nH]c2ccccc12	?	i[0.0925 µM]	?	nt	i	?
O=C(NCCc1ccc(Cl)cc1)c1ccc(Cn2c(=O)c3cccn3c3cccnc32)cc1	i	?	i	nt	nt	i
